Source: PubChem BioAssay (several laboratories)
SARS 3CLpro inh: SARS-CoV 3CLpro protease inhibition | P0C6X7 | recombinant SARS-CoV 3CLpro, quenched FRET peptide cleavage | inhibition, % at 6 µM | 290,000 compounds, 0.14% hits | AID 1706; in the data active = inhibition above about 12%
BoNT A protease: blocks Botulinum neurotoxin A light chain protease. multiplex microsphere protease substrate cleavage, flow cytometry. inhibition, % at 10 µM. 360,000 compounds, 0.17% hits. AID 588499; also: plate controls were buffer without enzyme for full effect and enzyme alone for no effect
Autofluor counter: compound fluorescence in toxin protease inhibitor counterscreen. fluorescence intensity (no concentration beside the values). compound autofluorescence counterscreen, microsphere flow cytometry; active compounds read high. 360,000 compounds, 3.1% hits; in the data active = fluorescence intensity above about 16000; inconclusive = no clear call, values can overlap the other calls
Anthrax LF inh2: inhibitors of Bacillus anthracis lethal factor protease | multiplex microsphere protease cleavage assay, LF | inhibition, % at 10 µM | 360,000 compounds, 0.12% hits; also: plate controls were buffer without enzyme for full effect and enzyme alone for no effect
BoNT-F LC inh: inhibitors of Botulinum neurotoxin F light chain protease | Multiplex microsphere protease cleavage assay, flow cytometry | 360,000 compounds, 0.22% hits | AID 588497 | inhibition, % at 10 µM; in the data active = inhibition above about 35%, passing the limit was not always enough; inconclusive = no clear call, values can overlap the other calls; also: plate controls were buffer without enzyme for full effect and enzyme alone for no effect
* = called active by the depositor; ? = inconclusive; nt = no result given. Shown are actives, neighbours in structure and some others; about 3.5% of the full set was active somewhere. Rule as the data show it, unless noted: active = inhibition above about 30%; inconclusive = no clear call, values can overlap the other calls; inactive = below that.

SMILES	SARS 3CLpro inh	BoNT A protease	Autofluor counter	Anthrax LF inh2	BoNT-F LC inh
CSc1nc2nccc(/C=C\c3ccccc3)n2n1	2	?	21761*	-1	2
C=CCSc1nc(N2CCOCC2)c2c(c1C#N)CC(C)(C)N(C)C2	0	nt	nt	nt	nt
CC(=O)Oc1cccc(-c2nc3ccccc3c(=O)o2)c1	6	0	3190	-3	-3
CCOc1ccc(CCNc2nc3c(c(=O)n(C)c(=O)n3C)n2CC)cc1OCC	-2	?	16756*	1	-2
NS(=O)(=O)c1ccc(CCNC(=O)c2cc(-c3ccc(Br)cc3)nc3ccccc23)cc1	7	0	2467	-1	-6
O=C(Nc1ccc2c(c1)OCO2)c1ccc(Br)o1	-4	0	4546	-6	-14
CCc1ccccc1N(CC(=O)NCc1ccc(OC)cc1)C(=O)CCC(=O)Nc1ccccn1	-2	-2	5288	4	-3
CCN(CC)c1ccc2nc3ccc(N)cc3[n+](-c3ccccc3)c2c1	nt	34*	3078	1	-40
O=C(NC1CCCCC1)c1ccccc1NC(=O)C1CC1	5	0	4398	-11	-9
O=C(OCC#CCSc1nc2ccccc2o1)c1cc2ccccc2o1	0	nt	nt	nt	nt
CN(C)C(=O)c1ccc(NC(=O)c2cncc(Br)c2)cc1	4	3	21882*	2	7
CSc1ccc(/C=N/n2nnnc2N)cc1	-1	1	22907*	-1	1
O=C(CN1CCN(c2ccccc2)CC1)Nc1scc2c1c(=O)oc1ccccc12	-1	nt	nt	nt	nt
Nc1c(NCCCN2CCOCC2)c2ccccc2oc1=O	-3	-4	21802*	2	-5
O=C(CCCN1C(=O)C2CC=CCC2C1=O)Nc1ccccc1F (centres undefined)	-7	0	6123	-1	7
COc1ccc(N(Cc2cc(=O)[nH]c3ccccc23)C(=O)c2ccco2)cc1	-4	?	20241*	-3	0
O=C1/C(=C/c2cccs2)N=C(c2cccs2)N1Nc1ccccc1	0	11	3520	13	0
COc1ccc(NC(=O)CN(Cc2ccccc2)S(C)(=O)=O)cc1	2	2	23289*	0	0
O=C(O)/C(=C\c1ccccc1OC(F)F)c1ccc(-c2ccccc2)cc1	4	-2	5903	2	-5
CCc1cc(OCCCSc2nc(C)cc(=O)[nH]2)ccc1Cl	2	?	24555*	0	-3
COc1ccc(CCNC(=O)c2ccc(CS(=O)(=O)c3ccc(Cl)cc3)o2)cc1OC	0	5	17952*	1	2
CCCCCNC(=O)c1ccccc1SC	-4	-2	16772*	-2	-4
COc1ccc(CNc2nc3nc(C)cc(C)n3n2)cc1	-6	-3	23427*	0	-4
Cc1ccc(C)c(NC(=O)Cn2nc(-c3ccccc3)nc2-c2ccccc2)c1	6	0	6049	2	-10
OCCN(Cc1ccccc1)Cc1cccc(F)c1	-1	-1	20011*	1	0
SMILES	SARS 3CLpro inh	BoNT A protease	Autofluor counter	Anthrax LF inh2	BoNT-F LC inh
CCC(=O)Nn1c(C2CCC2)nc2ccccc2c1=O	2	-1	4074	11	-14
CCCCN(C(=O)C1COc2ccccc2O1)c1c(N)n(CCC)c(=O)[nH]c1=O (centres undefined)	nt	1	3640	-3	11
CCOCCc1nnc(NC(=O)C(CC)c2ccccc2)s1 (centres undefined)	-4	0	16622*	0	-5
COC(=O)C1=C(C)N(Cc2ccc(OC)cc2)C(=O)C1	-3	-2	20549*	-6	-3
CCOc1ccc2oc(C(=O)N3CCN(c4ccccn4)CC3)c(C)c2c1	-2	1	5614	-2	13
CCOC(=O)C1(CCCc2ccccc2)CCN(C(=O)[C@@H]2C[C@@H](C)NC(=S)N2)CC1	-2	-5	2090	-1	-26
CC(=O)Nc1ccc(NC(=O)c2ccccc2N(C)S(C)(=O)=O)cc1	0	-4	24126*	-2	-9
Cc1ccccc1NC(=O)c1cccc(N2C(=O)C3CCC(C)CC3C2=O)c1 (centres undefined)	4	3	3209	-13	8
COc1ccc(NC(=O)c2sccc2-n2cccc2)cc1	-2	-1	4101	-3	-4
CCCc1ccc(-c2cc(C(=O)NCCc3ccc(S(N)(=O)=O)cc3)c3ccccc3n2)cc1	0	4	22125*	0	4
C=CCOc1ccc2nc(NC(=O)OC)[nH]c2c1	5	0	23127*	0	-4
CC(=O)c1cccc(NC(=O)Cc2cccs2)c1	-7	0	23709*	-2	0
C/C(=N/NC(=O)c1ccc(-c2ccccc2)cc1)c1cc(O)cc(O)c1	-5	-2	6025	1	-6
O=C(NCCC1=CCCCC1)C1CCC(CNc2c(N3CCCC3)c(=O)c2=O)CC1 (centres undefined)	-6	0	5572	-6	-8
Cn1c(=O)c2c(nc(SCCN3CCOCC3)n2Cc2cccc3ccccc23)n(C)c1=O	1	0	19656*	-5	0
COc1ccc(S(=O)(=O)N(CC(=O)NCc2ccco2)c2ccccc2)cc1	1	?	19214*	1	2
Cc1cccc(C)c1OCc1nnc(SCC(=O)NCCc2ccccc2)o1	0	?	23122*	-2	-6
COc1ccc(OC)c(NC(=O)CCCCCn2nnc3ccccc3c2=O)c1	-3	-1	2844	-8	-8
COC(=O)c1ccc(NC(=O)c2ccc(C)cc2)o1	-3	0	2636	-3	-5
Nc1c(C(=O)NCc2ccc3c(c2)OCO3)c2nc3ccccc3nc2n1CCCN1CCOCC1	-3	16	11356	5	-14
O=[N+]([O-])c1cc(-c2cnc3ccccc3n2)ccc1Oc1ccc(F)cc1	-7	?	20404*	-1	2
O=C(C/C=N/OCc1ccc(Cl)cc1Cl)c1ccccc1	5	nt	nt	nt	nt
COc1ccccc1NC(=O)CN(Cc1ccco1)C(=O)c1cccs1	-1	0	23213*	-4	0
COc1ccc(C2C3=C(N=C4SCC(=O)N42)c2ccccc2CC3)cc1OC (centres undefined)	2	-4	24021*	-1	-7
C(=C\c1ccccc1)/C=N/N1CCN(c2ccccn2)CC1	-2	0	2533	-2	1
CCNC(=S)NNC(=O)c1ccc(OC(F)F)cc1	-4	0	23106*	-2	2
CCN(CC)CCP(=O)(c1ccccc1)c1ccccc1	1	0	9468	-5	-5
Cc1ccc2sc(NC(=O)CSc3nc(C)cc(C)c3C#N)nc2c1	4	?	22663*	-1	3
CCN(CC(=O)NCc1cccs1)C(=O)c1cc(=O)[nH]c2ccccc12	nt	1	5340	6	6
COc1nc(OC)nc(N2CCC(C(=O)Nc3cccc4c3CCCC4)CC2)n1	1	0	15828	-3	0
